Assay [1] in a line: optical density shifts of acrAB sulA E. coli – strain DRC41, OD650, 48 h, E. coli filamentation inducer project, primary screen (AID 1152).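 Further: E. coli MC1000 strain DRC41 lacking acrAB efflux pump and sulA.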 The settings on record: higher = more signal, called active from +8 up or from −8 down.
Assay [2] can be described thus: probe aLefty1 binding on compound microarray – biochemical, small-molecule microarray, 635/667 nm fluorescence, primary screen (AID 1153).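 Further: score merges spot fluorescence with signal-to-noise ratio from the scanned slide images.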 The note with it: higher = more signal.
Assay [3] is described as follows: plasmodial surface anion channel blockers, osmotic lysis – cell-based, P. falciparum Indochina, OD700, 1 h, primary screen (AID 1154). The note with it: P. falciparum Indochina infected RBC osmotic lysis, higher = more signal, called active from +8 up or from −8 down.
Assay [4] can be described thus: plasmodial surface anion channel blockers, osmotic lysis – cell-based, P. falciparum Indochina, OD700, 2 h, primary screen (AID 1155).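 Further: lysis reports solute entry through the parasite surface anion channel PSAC.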 The note with it: P. falciparum Indochina infected erythrocytes, higher = more signal, called active from +8 up or from −8 down.
A short description of assay [5]: changes in parasitized red cell lysis, either direction – P. falciparum Indochina, OD700, 3 h, PSAC antagonist project, primary screen (AID 1156). The settings on record: P. falciparum-infected erythrocytes, osmotic lysis, higher = more signal, called active from +8 up or from −8 down.
The nature of assay [6]: plasmodial surface anion channel blockers, osmotic lysis – cell-based, P. falciparum Indochina, OD700, 18 h, primary screen (AID 1157). The note with it: P. falciparum Indochina infected erythrocytes, osmotic lysis OD700, 18 h; higher = more signal, called active from +8 up or from −8 down.
A short description of assay [7]: S6 kinase pathway phospho-S6 level changes – cell-based, A549, cytoblot, luminescence, serum-stimulated, primary screen (AID 1158).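 Further: serum-stimulated A549 lung adenocarcinoma cells; signal is phosphorylated S6 detected by cytoblot immunostaining with HRP secondary.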 The note with it: 5 h, higher = more signal.
In assay [8] the target is NADPH oxidase 2 (Homo sapiens) (UniProt P04839). As to the kind of experiment: compounds shifting NOX2 Amplex Red fluorescence – cell-based, HEK293-NOX2, PMA-stimulated, NOX inhibitor project, primary screen (AID 1159). Further: test concentration not given here. The settings on record: 45 min, higher = more signal, called active from +8 up or from −8 down.
Assay [9] deals with NADPH oxidase 4 (Homo sapiens) (UniProt Q9NPH5). As to the kind of experiment: compounds shifting NOX4 Amplex Red fluorescence – cell-based, HEK293-NOX4, tetracycline-induced, NOX inhibitor project, primary screen (AID 1160). The note with it: HEK293-NOX4, Amplex Red H2O2 fluorescence, 45 min; higher = more signal, called active from +8 up or from −8 down.
Assay [10] addresses NADPH oxidase 5 (Homo sapiens) (UniProt Q96PH1). As to the kind of experiment: compounds shifting NOX5 Amplex Red fluorescence – cell-based, HEK293-NOX5, NOX inhibitor project, primary screen (AID 1161). The note with it: HEK293-NOX5, ionomycin, 45 min, higher = more signal.
Assay [11] in a line: compound effects on lung adenocarcinoma cell viability – A549, calcein-AM fluorescence, 48 h, basal, profiling panel (AID 1162). Further: test concentration not given here. The settings on record: higher = more signal.
Assay [12] in a line: compound effects on differentiated 3T3-L1 adipocyte viability – cell-based, 3T3-L1 adipocytes, calcein-AM fluorescence, 48 h, basal, profiling panel (AID 1163). Further: test concentration not given here. The note with it: 3T3-L1 adipocytes viability, higher = more signal.
The nature of assay [13]: compound effects on hepatocellular carcinoma cell viability – HepG2, calcein-AM fluorescence, 48 h, basal, profiling panel (AID 1164). Further: test concentration not given here. The settings on record: higher = more signal.
Assay [14] can be described thus: compound effects on multiple myeloma cell viability – MM1S, calcein-AM fluorescence, 48 h, basal, profiling panel (AID 1165).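 Further: viability of MM1S multiple myeloma cells under basal unstimulated conditions; test concentration not given here.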 The settings on record: higher = more signal.
Assay [15] can be described thus: calcein-AM signal in unstimulated myeloma cells – cell-based, calcein-AM fluorescence, 48 h, PK04 Diversity Set, profiling panel (AID 1166).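 Further: cells grown under basal conditions without added stimulus; test concentration not given here.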 The note with it: RPMI8226 myeloma viability, higher = more signal.
Assay [16] can be described thus: JC-1 mitochondrial signal, unstimulated HepG2 cells – cell-based, JC-1 fluorescence, 24 h, 100 nL compound, profiling panel (AID 1167). Further: test concentration not given here. The settings on record: HepG2 mitochondrial potential, higher = more signal.
The nature of assay [17]: JC-1 mitochondrial signal, unstimulated adipocytes – cell-based, JC-1 fluorescence, 3T3-L1 adipocytes, 24 h, 100 nL compound, profiling panel (AID 1168). Further: test concentration not given here. The settings on record: JC-1 mitochondrial fluorescence, higher = more signal, called active from +8 up or from −8 down.
The nature of assay [18]: JC-1 mitochondrial signal, unstimulated myeloma cells – cell-based, JC-1 fluorescence, RPMI8226, 24 h, 100 nL compound, profiling panel (AID 1169). Further: test concentration not given here. The settings on record: JC-1 mitochondrial potential fluorescence, higher = more signal.
Assay [19] in a line: JC-1 mitochondrial signal, unstimulated MM1S myeloma – cell-based, JC-1 fluorescence, 24 h, 100 nL compound, profiling panel (AID 1170). Further: test concentration not given here. The note with it: MM1S mitochondrial potential, higher = more signal.
The nature of assay [20]: resazurin metabolic signal in A549 cells – cell-based, resazurin fluorescence, 24 h, PK04 Diversity Set, profiling panel (AID 1171). Further: test concentration not given here. The note with it: A549 viability, higher = more signal, called active from +8 up or from −8 down. In general terms: The colour change of resazurin is a common sign of viable cells or microbes.

Drawing on PubChem BioAssay, this text covers z-score and composite z-score for eight compounds.

Activity calls are given as the source filed them.

Chain of NADPH oxidase 4 (Homo sapiens) (Q9NPH5 whole entry, looked up): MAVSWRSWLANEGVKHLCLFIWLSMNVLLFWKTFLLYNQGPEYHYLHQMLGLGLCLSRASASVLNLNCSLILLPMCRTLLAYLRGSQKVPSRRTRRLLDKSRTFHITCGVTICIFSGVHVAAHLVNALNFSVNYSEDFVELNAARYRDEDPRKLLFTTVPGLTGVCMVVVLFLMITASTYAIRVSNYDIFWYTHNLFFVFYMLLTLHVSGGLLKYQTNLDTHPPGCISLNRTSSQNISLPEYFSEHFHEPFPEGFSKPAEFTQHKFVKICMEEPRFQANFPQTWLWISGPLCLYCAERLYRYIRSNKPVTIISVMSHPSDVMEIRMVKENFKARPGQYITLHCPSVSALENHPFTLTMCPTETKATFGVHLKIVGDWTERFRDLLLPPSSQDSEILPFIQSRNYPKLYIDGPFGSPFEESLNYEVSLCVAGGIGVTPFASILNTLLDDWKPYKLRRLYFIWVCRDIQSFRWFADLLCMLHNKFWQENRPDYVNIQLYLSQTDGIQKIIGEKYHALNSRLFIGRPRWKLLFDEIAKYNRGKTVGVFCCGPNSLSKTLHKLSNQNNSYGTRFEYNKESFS
Chain of NADPH oxidase 5 (Homo sapiens) (Q96PH1 whole entry, looked up): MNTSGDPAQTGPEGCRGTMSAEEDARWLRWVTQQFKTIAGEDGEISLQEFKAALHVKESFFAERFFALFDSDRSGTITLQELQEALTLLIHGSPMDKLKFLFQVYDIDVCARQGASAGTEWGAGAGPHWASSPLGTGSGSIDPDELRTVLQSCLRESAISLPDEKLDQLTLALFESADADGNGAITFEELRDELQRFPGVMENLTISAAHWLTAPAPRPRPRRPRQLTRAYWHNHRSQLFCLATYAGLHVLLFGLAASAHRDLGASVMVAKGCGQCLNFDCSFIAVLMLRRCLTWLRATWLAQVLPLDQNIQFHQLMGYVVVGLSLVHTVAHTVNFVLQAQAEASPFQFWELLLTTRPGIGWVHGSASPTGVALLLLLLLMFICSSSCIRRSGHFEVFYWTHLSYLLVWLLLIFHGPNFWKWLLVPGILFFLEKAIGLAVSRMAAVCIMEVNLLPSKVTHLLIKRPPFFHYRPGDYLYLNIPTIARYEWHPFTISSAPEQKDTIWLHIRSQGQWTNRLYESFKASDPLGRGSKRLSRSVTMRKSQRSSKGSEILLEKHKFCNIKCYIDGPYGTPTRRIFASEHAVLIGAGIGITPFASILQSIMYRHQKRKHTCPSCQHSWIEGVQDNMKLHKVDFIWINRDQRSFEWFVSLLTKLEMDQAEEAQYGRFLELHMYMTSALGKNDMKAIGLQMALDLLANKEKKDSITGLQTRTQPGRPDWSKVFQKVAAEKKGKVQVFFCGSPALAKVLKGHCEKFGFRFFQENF
Chain of NADPH oxidase 2 (Homo sapiens) (P04839 whole entry, looked up): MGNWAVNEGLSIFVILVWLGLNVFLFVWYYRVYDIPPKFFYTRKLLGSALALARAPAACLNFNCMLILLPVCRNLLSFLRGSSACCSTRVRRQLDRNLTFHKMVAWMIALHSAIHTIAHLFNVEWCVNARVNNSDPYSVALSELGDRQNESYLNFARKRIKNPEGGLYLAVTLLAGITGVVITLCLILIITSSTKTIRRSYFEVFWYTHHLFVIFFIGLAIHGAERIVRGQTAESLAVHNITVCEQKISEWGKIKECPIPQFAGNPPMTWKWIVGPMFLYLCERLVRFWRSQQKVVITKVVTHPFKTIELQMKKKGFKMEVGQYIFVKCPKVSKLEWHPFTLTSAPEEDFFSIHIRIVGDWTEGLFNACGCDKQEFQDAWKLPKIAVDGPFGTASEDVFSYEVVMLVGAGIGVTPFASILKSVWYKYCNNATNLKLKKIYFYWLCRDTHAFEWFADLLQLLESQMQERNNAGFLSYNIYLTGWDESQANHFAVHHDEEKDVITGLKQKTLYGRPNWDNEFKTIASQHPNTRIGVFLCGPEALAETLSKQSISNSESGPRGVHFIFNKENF

As for `CCCCC(O)C1C=CC2C(=O)NC(=O)C2N1Nc1ccc(Cl)cc1Cl` (stereo not given), the z-score in assay [1] is -1.73 (inactive); in [3] it was 2.42 (inactive); in assay [4], 1.53 (inactive); in assay [5], 0.39 (inactive); in assay [6], 0.998 (inactive); in [7] it was -0.787. Further, the z-score is -0.461 (inactive) in assay [8]; -5.64 (inactive) in assay [9]; -3.41 in assay [10]; -1.99 in [11]; 0.266 in assay [12]; -2.39 in assay [13]. In addition, the z-score is -1.55 in [14]; -2.27 in assay [15]; -2.38 in assay [16]; -0.831 (inactive) in [17]; -0.64 in assay [18]; 0.724 in [19]. Moreover, in [20], the z-score was -1.99 (inactive). Also, the composite z-score in assay [2] was found to be 0.396.
In the case of `CC(C)C(=C=CC[C@@H](O)c1ccc(OCCO)cc1)CCO`, the z-score in [1] is 1.7 (inactive); in assay [3] it was 2.86 (inactive); in [4], -0.421 (inactive); in assay [5], -0.143 (inactive); in assay [6], -1.58 (inactive); in assay [7], 1.42. Also, the z-score was -1.47 (inactive) in [8]; -0.462 (inactive) in [9]; -0.971 in [10]; -0.45 in assay [11]; 0.721 in assay [12]; -0.164 in assay [13]. In addition, the z-score is 0.626 in assay [14]; 0.991 in [15]; 0.871 in [16]; 0.437 (inactive) in [17]; -0.21 in assay [18]; -1.11 in assay [19]. The z-score in assay [20] is 1.22 (inactive). Also, in assay [2], the composite z-score is -0.0054.
Regarding `COCCOC(=O)N1C(=O)[C@@]2(c3cc(C#Cc4ccc(OC)cc4)ccc31)[C@H](c1ccc(OCCO)cc1)N1[C@H](c3ccccc3)[C@H](c3ccccc3)OC(=O)[C@H]1[C@@H]2C(=O)N1CCCCCCC1`, the z-score in assay [1] is 0.543 (inactive); in assay [3] it was 2 (inactive); in assay [4] it was 0.481 (inactive); in assay [5], 0.306 (inactive); in assay [6] it was 0.0489 (inactive); in assay [7], 1.59. The z-score in [8] is 0.928 (inactive); in assay [9], 0.274 (inactive); in [10] it was 1.19; in assay [11] it was 0.571; in assay [12], 1.96; in assay [13], 0.856. The z-score is -0.0692 in assay [14]; 0.81 in assay [15]; -0.16 in assay [16]; -2.31 (inactive) in assay [17]; -0.684 in assay [18]; -1 in [19]. Moreover, the z-score in assay [20] was -0.436 (inactive). This compound came in with a composite z-score in assay [2] of 2.74.
With `COCCOC(=O)N1C(=O)[C@@]2(c3cc(C#Cc4ccc(OC)cc4)ccc31)[C@H](C(=O)N1CCCCCCC1)[C@H]1C(=O)O[C@H](c3ccccc3)[C@H](c3ccccc3)N1[C@@H]2c1ccccc1OCCO`, the z-score in [1] is 0.0696 (inactive); in [3] it was 0.688 (inactive); in [4], 1.36 (inactive); in [5], 0.286 (inactive); in assay [6] it was 1.07 (inactive); in [7] it was -0.17. The z-score is 0.0983 (inactive) in assay [8]; -0.0381 (inactive) in assay [9]; 0.724 in assay [10]; -0.198 in assay [11]; 1.05 in assay [12]; 0.383 in assay [13]. Besides, the z-score in assay [14] is -0.197; in [15] it was -0.417; in [16] it was 0.617; in assay [17] it was 3.29 (inactive); in assay [18] it was -0.16; in assay [19] it was -0.845. Also, the z-score in [20] is 0.122 (inactive). Also, the composite z-score in assay [2] worked out at 2.74.
Take `COc1ccc(CCNC(=O)[C@@]2(Sc3ccc(C)cc3)CC(=O)N(C(C)C)[C@@H]2c2ccc(CO)cc2)cc1`: the z-score in assay [1] was -0.58 (inactive); in assay [3] it was 2.36 (inactive); in [4], 0.741 (inactive); in assay [5], 0.152 (inactive); in [6] it was 0.549 (inactive); in assay [7] it was -0.21. The z-score in assay [8] was -0.575 (inactive); in assay [9], -1.16 (inactive); in assay [10] it was -2.03; in assay [11], 0.353; in [12], 0.356; in assay [13] it was -0.453. Moreover, the z-score in assay [14] was -0.169; in assay [15], 0.0991; in assay [16], -0.41; in assay [17] it was 0.0372 (inactive); in [18], 0.043; in assay [19], 0.277. The z-score in assay [20] is -0.107 (inactive). Also, in assay [2], the composite z-score was 0.0391.
For the compound `C=CCOC(=O)[C@@H]1[C@H]2C(=O)O[C@H](c3ccccc3)[C@H](c3ccccc3)N2[C@H](c2ccc(OCCOC(=O)[C@H]3C[C@H]4C(=O)NCC(=O)N4[C@H]3c3ccc(O)cc3)cc2)[C@@]12C(=O)Nc1ccc(I)cc12`, the z-score was -0.707 (inactive) in assay [1]; 8.8 (active) in [3]; 2.39 (inactive) in [4]; 0.345 (inactive) in assay [5]; 1.16 (inactive) in assay [6]; 0.379 in [7]. Moreover, the z-score is 0.588 (inactive) in [8]; 0.812 (inactive) in assay [9]; 0.711 in assay [10]; -0.441 in assay [11]; -0.105 in [12]; 0.273 in assay [13]. Moreover, the z-score in assay [14] is -0.172; in [15] it was -0.0622; in assay [16] it was -1.59; in assay [17], 0.91 (inactive); in [18], -0.772; in [19], -1. Besides, the z-score in assay [20] was 1.1 (inactive). For the same compound, the composite z-score in assay [2] was -0.154.
`CCCCC(=C=CC[C@H](O)c1ccc(OCCO)cc1)C[C@H](O)c1ccccn1`: the z-score in [1] is 0.558 (inactive); in [3] it was 15.4 (active); in assay [4], 2.3 (inactive); in [5], 1.11 (inactive); in assay [6], 1.07 (inactive); in [7], 0.433. In addition, the z-score in assay [8] was 1.26 (inactive); in assay [9] it was 0.364 (inactive); in [10], -1.34; in [11], 1.47; in assay [12], -0.398; in assay [13] it was 0.701. Also, the z-score in [14] was -0.556; in [15], -0.585; in [16], -0.0776; in assay [17], -0.794 (inactive); in assay [18], -0.485; in assay [19], -0.603. For the same compound, the z-score in [20] was 1.07 (inactive). Further, the composite z-score in [2] is -0.0536.
For the compound `CC=CC(O)C1C=CC2C(=O)N(C)C(=O)C2N1NC(=O)OC(C)(C)C` (stereo not given), the z-score in assay [1] was -1.06 (inactive); in [3], -0.597 (inactive); in assay [4], 0.43 (inactive); in assay [5], -0.0501 (inactive); in assay [6], 0.556 (inactive); in [7], -1.42. Further, the z-score in assay [8] was -0.798 (inactive); in assay [9], -1.37 (inactive); in [10], -1.22; in assay [11], -0.73; in [12] it was -0.604; in assay [13], -0.39. Besides, the z-score is -0.354 in assay [14]; -0.303 in assay [15]; -1.55 in assay [16]; -0.238 (inactive) in assay [17]; 0.397 in assay [18]; 0.163 in assay [19]. Further, the z-score in assay [20] is -0.383 (inactive). This compound also showed a composite z-score in assay [2] of 0.277.
